Screens deposited in PubChem BioAssay by NMMLSC.
CIT2 TOR yeast: modulators of CIT2-GFP expression in yeast, primary screen, S. cerevisiae, GFP fusion, multiplex flow cytometry, MLPCN library | GFP response vs DMSO, % at 10 µM | S. cerevisiae CIT2-GFP strain, 3 h; 100 means same as DMSO wells | 320,000 compounds, 0.065% hits;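 active = GFP response relative to DMSO above a set limit, near the screen mean plus 3 SD, cut at about 150% in these data; inconclusive = Fewer than 70 cells measured for a yeast strain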;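 also: ratio of well median GFP fluorescence to mean of DMSO wells on the plate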
MEP2-GFP yeast: modulators of MEP2-GFP levels in yeast, primary screen, S. cerevisiae, multiplex flow cytometry, MLPCN library; S. cerevisiae MEP2-GFP strain, 3 h; 100% = DMSO control level; GFP response vs DMSO, % at 10 µM; 330,000 compounds, 0.51% hits; AID 2016, 2009;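 active = GFP response versus DMSO above a set limit, roughly screen mean plus 3 SD, cut at about 180% in these data; inconclusive = fewer than 70 cells counted for a yeast strain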;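 also: median GFP fluorescence of the barcode-gated MEP2-GFP cells per well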
LAP4-GFP MLPCN: modulators of LAP4-GFP expression in yeast, primary screen, S. cerevisiae, multiplex flow cytometry, MLPCN library. GFP response vs DMSO, % at 10 µM. 320,000 compounds, 0.34% hits. 3 h; median GFP as percent of DMSO wells;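 active = GFP response vs DMSO above a set limit, about the screen mean plus 3 SD, cut at about 150% in these data; inconclusive = under 70 cell events counted for the yeast strain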
RPL19A TOR yeast: RPL19A-GFP expression modulators in yeast, primary screen, cell-based, S. cerevisiae, multiplex flow cytometry, MLPCN. percent response vs DMSO, % at 10 µM. S. cerevisiae RPL19A-GFP strain, 3 h; hits give low values. AID 2025, 2009. 330,000 compounds, 0.3% hits;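 active = percent response vs DMSO below 50%; inconclusive = fewer than 70 events counted for the yeast strain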;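 also: median channel GFP fluorescence of the barcoded RPL19A-GFP strain; ratio of sample median GFP to plate DMSO average so 100% = DMSO; lower means less RPL19A-GFP as with rapamycin TOR inhibition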
AGP1-GFP MLPCN: modulators of AGP1-GFP expression in yeast TOR pathway, primary screen, cell-based, multiplex flow cytometry, S. cerevisiae, MLPCN library | 3 h; GFP as percent of DMSO wells | GFP response vs DMSO, % at 10 µM | 320,000 compounds, 0.02% hits;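 active = GFP response relative to DMSO above a set limit, near screen average plus 3 SD, cut at about 150% in these data; inconclusive = fewer than 70 cells counted for the yeast strain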;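 also: median GFP channel fluorescence of the gated AGP1 strain per well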
VLA-4 inh: inhibition in human VLA-4 binding assay, primary screen, VLA-4 allosteric modulator project, MLPCN library, flow cytometry, VLA-4 expressing cells; Integrin alpha-4 (Homo sapiens), P13612; ligand binding flow cytometry; inhibition, % (about 7 µM as worked out from the volumes in the protocol); 330,000 compounds, 0.2% hits; AID 2557, 2010; in the data active = inhibition above about 50%
An asterisk follows results filed as active; i = inactive; ? = inconclusive; [ ] = remark or other dose. Sampled rows, rich in hits. Any-hit rate of the full collection: about 1.1%.

SMILES	CIT2 TOR yeast	MEP2-GFP yeast	LAP4-GFP MLPCN	RPL19A TOR yeast	AGP1-GFP MLPCN	VLA-4 inh
O=C1NC(=O)N(CCc2ccc(F)cc2)C(=O)/C1=C/c1ccco1	100	97	182*	95	88	1
CCOC(=O)C(O)(c1ccc(NC(=S)NC(=O)c2ccc(Cl)cc2Cl)c(C)c1)C(F)(F)F (centres undefined)	?	215*[may fluoresce violet]	?	28*[may fluoresce violet]	?	9
O=S(=O)(c1ccc(Cl)cc1)N1CCCCC1c1cccnc1 (centres undefined)	105	101	100	94	105	3
O=c1[nH]c(=O)n(-c2ccccc2Cl)c(O)c1C=NCCN1CCCCC1	106	105	110	102	103	-1
CCN(CC)c1ccccc1	87	90	91	97	93	0
O=C(c1ccccc1)c1ccc(N=Nc2c(O)[nH]c(=O)[nH]c2=O)cc1	?	227*[may fluoresce violet]	75	100	12	-18
Cc1ccc(/C=C2\C(=O)NC(=O)N(CC3CCCO3)C2=O)s1 (centres undefined)	54	84	191*	88	76	17
CC[C@@]1(O)C(=O)OCc2c1cc1n(c2=O)Cc2cc3ccccc3nc2-1	91	86	160*	97	81	-9
O[C@@H]1CCCC[C@H]1N1CCC(c2ccccc2)CC1	79	97	111	101	86	0
CCCC12CN3CN(C1)CC(CCC)(C3)C2O (centres undefined)	98	94	100	99	101	1
Cc1ccnc(-n2c(C)cc(C=C3C(=O)N(C)C(=S)N(C)C3=O)c2C)c1	82	110	113	96	93	-6
O=C1CN=C(c2ccccc2Cl)c2cc(Br)ccc2N1	109	99	104	106	111	-9
O=C(CF)NC(Nc1cccc2cccnc12)C(Cl)(Cl)Cl (centres undefined)	98	100	97	95	92	0
COc1ccc2[nH]cc(C3=CCNCC3)c2c1	171*	183*	174*	109	97	i
Cc1cc(C=C2C(=O)N(C)C(=S)N(C)C2=O)c(C)n1-c1ccncc1	59	108	157*	84	105	-3
COc1cc2c(cc1OC)C(C(=O)NC(C)C)C1CCCCN1C2=O (centres undefined)	?	498*[may fluoresce violet]	113	31*[may fluoresce violet]	?	-2
N#CC(C#N)=NNc1ccc(-n2ccc(C(F)(F)F)n2)cc1	89	96	198*	73	69	15
COC(=O)c1ccc(CC(C(=O)c2ccccc2)N(C)C)cc1 (centres undefined)	106	108	99	97	98	-7
CN(C)CC1CSCCC1(O)c1ccc(C(F)(F)F)cc1 (centres undefined)	94	101	95	106	101	23
COc1ccccc1N1CCN(CCc2ccccc2)CC1	92	85	86	87	83	8
CC[C@H](C)/C=C(C)/C=C/C1=CC2=C(Cl)C(=O)[C@](C)(OC(C)=O)C(=O)C2=CO1	?	70	60	38*[may fluoresce violet]	12	-2
Clc1ccccc1C1=NCc2nncn2-c2sc(Br)cc21	88	98	94	98	97	-2
CN1C(=O)C(=Cc2ccc(SC3CCCCC3)o2)C(=O)N(C)C1=O	83	92	151*	95	92	4
Nc1ccc(N=Nc2ccccc2)cc1	71	94	190*	90	76	-1
COc1cc2c(cc1OC)C(C(=O)NCCC(C)C)C1CCCCN1C2=O (centres undefined)	108	103	95	102	102	-19
SMILES	CIT2 TOR yeast	MEP2-GFP yeast	LAP4-GFP MLPCN	RPL19A TOR yeast	AGP1-GFP MLPCN	VLA-4 inh
CCN(CC)c1ccc(/C=C/[N+](=O)[O-])cc1	92	102	160*	103	91	13
O=S(=O)(c1ccc(Cl)cc1)N1CC1c1ccccc1 (centres undefined)	103	102	94	100	102	12
CC(=O)OC1N=C(c2ccc(Cl)cc2)c2cc(Br)ccc2NC1=O (centres undefined)	?	451*[may fluoresce violet]	85	58	22	4
CCN(CC)c1ccc(/C=C2\C(=O)NC(=O)N(CC3CCCO3)C2=O)cc1 (centres undefined)	101	108	90	108	108	-1
O=C1NC(=S)N(c2ccccc2)C(=O)/C1=C/c1ccco1	83	92	157*	95	85	8
S=P(Nn1cnnc1)(c1ccccc1)c1ccccc1	102	102	94	103	100	0
CN1C(=O)C(=Cc2ccc(N3CCCCC3)o2)C(=O)N(C)C1=S	91	105	104	96	98	-20
COc1ccc2[nH]cc(CCN=C(N)N)c2c1	94	108	106	98	107	1
COc1ccc2c3c([nH]c2c1)C(C)=NCC3	?	259*[may fluoresce violet]	115	51	18	-155
O=c1[nH]c(=O)n(Cc2ccc(F)cc2)c(O)c1C=NCCN1CCCCC1	111	179*	146	78	129	10
Cc1ccc(/C=C2/C(=O)NC(=O)N(CCc3ccc(F)cc3)C2=O)o1	92	95	92	95	99	-4
COc1cc(/C=C/C(=O)c2c(O)n(CCc3ccccc3)c(=O)[nH]c2=O)ccc1O	105	585*	125	117	74	33
C[N+]1(CC2COC(c3ccco3)O2)CCCCC1 (centres undefined)	?	249*[may fluoresce violet]	62	58	17	39
CN(C)CC1CSCCC1(O)c1ccc(Cl)cc1 (centres undefined)	?	205*[may fluoresce violet]	91	45*[may fluoresce violet]	?	-14
CC1=NCCc2c1[nH]c1cc(O)ccc21	?	197*[may fluoresce violet]	91	50	62	-14
CCn1cc(C(=O)N2CCOCC2)c2ccccc21	98	94	94	95	99	18
CC[n+]1c(/C=C/C=C/c2ccc(N(C)C)cc2)sc2ccccc21	103	103	366*[may fluoresce red]	?	106	-354
Cc1cc(OCC(=O)NCc2cccnc2)c2c3c(c(=O)oc2c1)CCCC3	110	102	110	99	111	-11
Cc1cc(C)n(-c2ccc(NN=C(C#N)C#N)cc2)n1	96	100	100	98	95	12
